Compounds with a hit are over-represented: about 0.4% of the library has one in this group of screens.
Rab2A wt mod: changes GTP binding to wildtype dog Rab2A, up or down; P61105; GST-Rab2 wt beads, Bodipy-GTP binding, flow cytometry; GTP binding activity, % at 10 µM; actives 0.19% (n = 190,000); AID 760;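 active = GTP binding activity at least 20 points away from 100%, either lowered or raised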;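 note: 0% = beads with excess unlabeled GTP and 100% = no-compound control corrected for plate trend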
HRas wt GTP bind: modulators of GTP binding to human HRas wildtype; P01112; GST-Ras wt beads, Bodipy-FL-GTP binding, flow cytometry; actives lie on both sides; GTP binding activity, % at 10 µM; actives 0.14% (n = 190,000);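 active = GTP binding activity at least 20% away from the 100% baseline, either lowered as inhibitor or raised as activator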;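 note: 0% = unlabeled GTP competition control and 100% = no-compound control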
Rac1 act GTP bind: modulators of GTP binding to human Rac1 activated mutant; P63000; GST-Rac1 activated beads, fluorescent GTP binding, flow cytometry; actives lie on both sides; 100% means binding = to untreated wells; actives 0.11% (n = 190,000); percent activity (GTP binding), % at 10 µM;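 active = GTP binding at least 20 percentage points away from the 100% baseline, in either direction, so actives lie on both sides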
Rac1 wt modul: modulators of human Rac1 wildtype GTP binding; P63000; GST-Rac1 beads, fluorescent GTP binding, flow cytometry; actives lie on both sides; 0 = cold GTP competed, 100 = untreated; GTP binding activity (% of control), % at 10 µM; actives 0.27% (n = 190,000);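 active = GTP binding activity at least 20 points away from the 100% control level, either lower or higher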
Rab7 wt modul: modulators of GTP binding to dog Rab7 wildtype GTPase. GST-Rab7 beads, fluorescent GTP binding, flow cytometry; actives lie on both sides; untreated = 100%, excess cold GTP = 0%. GTP binding activity (percent of control), % at 10 µM. actives 0.055% (n = 190,000). AID 758;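 active = fluorescent GTP binding to Rab7 beads changed by at least 20 points from the 100% baseline, either direction, mostly lower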;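 note: median green fluorescence of bound Bodipy-FL-GTP per Rab7 bead population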
Cdc42 wt GTP: changes GTP binding to wildtype human Cdc42. actives 0.2% (n = 190,000). P60953. percent activity (GTP binding), % at 10 µM. GST-Cdc42 beads, Bodipy-GTP binding, flow cytometry; actives lie on both sides;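 active = percent activity GTP binding at least 20 points away from the 100% baseline, either down as inhibitor or up as activator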;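 note: median bead fluorescence of bound Bodipy-FL-GTP at 100 nM; 0% = excess unlabeled GTP control and 100% = no compound control; below 100% means less GTP binding so inhibitor and above means activator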
Target sequence (P60953 whole entry, looked up): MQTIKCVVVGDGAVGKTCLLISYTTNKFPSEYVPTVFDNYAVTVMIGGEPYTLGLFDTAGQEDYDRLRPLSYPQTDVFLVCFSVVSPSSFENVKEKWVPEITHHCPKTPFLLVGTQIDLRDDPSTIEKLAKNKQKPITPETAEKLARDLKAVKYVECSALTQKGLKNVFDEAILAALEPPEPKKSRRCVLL
* hit, by the source's call; [ ] = dose if it differs, or a comment.

SMILES | Rab2A wt mod | HRas wt GTP bind | Rac1 act GTP bind | Rac1 wt modul | Rab7 wt modul | Cdc42 wt GTP
CC(C)n1c(=O)c(C=Nc2ccc(F)cc2)c(O)n(Cc2ccco2)c1=O | 98 | 100 | 99 | 102 | 98 | 100
CCn1nc(/C=C/c2ccccc2)nc2c(=O)n(C)c(=O)nc1-2 | 83 | 82 | 83 | 96 | 92 | 76*
O=c1[nH]c(=S)[nH]c(O)c1N=Nc1ccc(S(=O)(=O)N2CCc3ccccc32)cc1 | 94 | 93 | 98 | 120*[activator] | 97 | 93
CN(C)c1ccc(/C=C/C=C2/C(=O)NC(=O)N(c3ccccc3)C2=O)cc1 | 78* | 81 | 77* | 70* | 86 | 74*
Cc1c(N=Nc2c(O)[nH]c(=S)[nH]c2=O)c(=O)n(-c2ccccc2)n1C | 100 | 102 | 98 | 105 | 101 | 104
CC[n+]1c(SC)ccc2cc(OC)ccc21 | 99 | 100 | 102 | 107 | 102 | 104
Cc1cccc(-n2c(O)c(C=Nc3ccc(Br)cn3)c(=O)[nH]c2=O)c1 | 102 | 99 | 100 | 102 | 99 | 98
Cc1sc(-n2c(C)cc(C=C3C(=O)NC(=O)NC3=O)c2C)c(C#N)c1C | 82 | 85 | 78* | 79* | 89 | 81

High-throughput results deposited in PubChem BioAssay by NMMLSC.
